Among the test systems are DU-145 prostate; K-562 leukemia; MALME-3M melanoma; MDA-MB-231 breast; RXF 393 renal; SF-268 CNS; SF-295 CNS; SF-539 CNS; UACC-257 melanoma; M14 melanoma; HCT-15 colon; HT29 colon; SNB-75 CNS; SNB-19 CNS; U251 CNS; PC-3 prostate; SK-MEL-5 melanoma; UACC-62 melanoma; LOX IMVI melanoma; SK-MEL-28 melanoma.
What all share (assay): NCI-60 one-dose screen, 48 h (100 = growth as untreated, 0 = no growth, -100 = all killed)
What all share (conditions): 10 µM unless noted

Molecules are shown by their SMILES. Compounds without any hit were thinned out: in the full panel of roughly 83,000, 20% have a hit.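 Results are percent growth after 48 hours of single-concentration exposure. 100 means growth as in untreated cells, lower positive values show inhibition; negative values down to -100 show cell death.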 A number with no mark means an inactive call. Active and inactive are the calls of the source. Rule for the calls: active = growth percent below 10; inactive = the rest.

For the compound `Cc1[nH]c(C(=O)Nc2ccc(S(=O)(=O)N3CCCCC3)cc2OCCOCCOCCOCCOCCOCCOCCOCCOCCOc2cc(S(=O)(=O)N3CCCCC3)ccc2NC(=O)c2[nH]c(C)c3c2CCCCC3=O)c2c1C(=O)CCCC2`, the growth with DU-145 prostate is 47.3%; in the experiment on K-562 leukemia, 19.2%; in the experiment with MALME-3M melanoma, 3.69% (active); in the experiment on MDA-MB-231 breast, 11.6%; in the experiment on RXF 393 renal, 47%; in the experiment with SF-268 CNS, 44.3%. In addition, the growth with SF-295 CNS is 30.8%; in the experiment on SF-539 CNS it was 14.1%; in the experiment on UACC-257 melanoma it was -27% (active); with M14 melanoma, 14%; in the experiment with HCT-15 colon, 30.9%; in the experiment on HT29 colon it was 4.45% (active). Moreover, the growth in the experiment on SNB-75 CNS was -2.1% (active); in the experiment on SNB-19 CNS it was 33.3%; with U251 CNS, 24.3%; with PC-3 prostate it was 28.8%; in the experiment with SK-MEL-5 melanoma, 14.8%; with UACC-62 melanoma it was -32.5% (active). Also, the growth in the experiment on LOX IMVI melanoma was -75.1% (active); in the experiment on SK-MEL-28 melanoma it was 35.1%.
Consider `O=c1c2cc(-c3ccc(F)cc3F)ccc2n(O)c(=O)n1-c1cccc(C(F)(F)F)c1`, for which the growth with DU-145 prostate is 25.5%; with K-562 leukemia, 3.41% (active); in the experiment with MALME-3M melanoma, -12.2% (active); in the experiment on MDA-MB-231 breast, -10.3% (active); in the experiment on RXF 393 renal it was 3.38% (active); in the experiment with SF-268 CNS, 17.4%. Besides, the growth in the experiment on SF-295 CNS is -11.2% (active); with SF-539 CNS it was 21.1%; in the experiment with UACC-257 melanoma, -8.3% (active); in the experiment on M14 melanoma, 17.6%; in the experiment with HCT-15 colon, 10.5%; with HT29 colon, 62.9%. In addition, the growth in the experiment with SNB-75 CNS was -19.4% (active); with SNB-19 CNS, 10.5%; in the experiment on U251 CNS it was 5.79% (active); with PC-3 prostate, -0.871% (active); with SK-MEL-5 melanoma it was -59.7% (active); in the experiment with UACC-62 melanoma, -0.381% (active). In addition, the results for the growth in the experiment with LOX IMVI melanoma and with SK-MEL-28 melanoma were 12.5% and 27.2%, respectively.
For the compound `CCOC(=O)c1ccc(NC2=CC(=O)C(C)=C(C)C2=O)cc1`, the growth in the experiment with DU-145 prostate is 109%; with K-562 leukemia, 61.6%; in the experiment with MALME-3M melanoma, 97.1%; with MDA-MB-231 breast, 75.2%; with RXF 393 renal, 93.2%; in the experiment on SF-268 CNS, 85.6%. Besides, the growth with SF-295 CNS was 52.1%; in the experiment on SF-539 CNS, 99.2%; in the experiment on UACC-257 melanoma it was 84.1%; with M14 melanoma, 89.7%; with HCT-15 colon it was 88.5%; in the experiment on HT29 colon it was 110%. Further, the growth in the experiment on SNB-75 CNS was 78.7%; in the experiment on SNB-19 CNS it was 71.9%; with U251 CNS it was 81.6%; with PC-3 prostate it was 49%; in the experiment on SK-MEL-5 melanoma, 91.6%; in the experiment on UACC-62 melanoma it was 74.1%. In addition, the figures for the growth in the experiment with LOX IMVI melanoma and in the experiment on SK-MEL-28 melanoma were 46% and 109%, respectively.
As for `O=C1Nc2ccccc2/C1=N\c1nnc(-c2ccccc2)o1`, the growth in the experiment on DU-145 prostate is 107%; in the experiment on K-562 leukemia, 103%; with MALME-3M melanoma it was 89.7%; with MDA-MB-231 breast, 82.9%; in the experiment with RXF 393 renal it was 92%; with SF-268 CNS, 98.1%. Besides, the growth in the experiment with SF-295 CNS was 92.8%; in the experiment with SF-539 CNS, 97.8%; in the experiment on UACC-257 melanoma, 100%; in the experiment with M14 melanoma, 95.9%; with HCT-15 colon it was 87.2%; in the experiment with HT29 colon it was 99.2%. Besides, the growth is 59.9% in the experiment with SNB-75 CNS; 91.5% in the experiment with SNB-19 CNS; 97.8% with U251 CNS; 79% in the experiment with PC-3 prostate; 94.3% with SK-MEL-5 melanoma; 79.7% in the experiment on UACC-62 melanoma. For the same compound, the values for the growth in the experiment with LOX IMVI melanoma and in the experiment on SK-MEL-28 melanoma were 102% and 106%, respectively.
With `O=C(CSc1nnc(-c2cccs2)n1-c1ccccc1)Nc1ccccc1`, the growth in the experiment with DU-145 prostate was 83.3%; with K-562 leukemia, 49.6%; in the experiment with MALME-3M melanoma it was 35.2%; in the experiment on MDA-MB-231 breast it was 76.4%; with RXF 393 renal it was 59.8%; with SF-268 CNS, 60%. Further, the growth was 90.1% in the experiment on SF-295 CNS; 60.7% in the experiment on SF-539 CNS; 85.4% in the experiment on UACC-257 melanoma; 88.2% in the experiment with M14 melanoma; 80.3% in the experiment with HCT-15 colon; 91.1% in the experiment on HT29 colon. Also, the growth is -0.436% (active) in the experiment on SNB-75 CNS; 54.1% with SNB-19 CNS; 84.3% in the experiment with U251 CNS; 83% with PC-3 prostate; 80.1% with SK-MEL-5 melanoma; 67.7% in the experiment with UACC-62 melanoma. Also, the growth in the experiment on LOX IMVI melanoma is 71.9%; with SK-MEL-28 melanoma it was 76.9%.
As to `Cc1ccc([C@H]2c3[nH]c4ccccc4c3C[C@H]3C(=O)N(CCCCCCC(=O)NO)CC(=O)N23)s1`, the growth in the experiment on DU-145 prostate is 71.5%; in the experiment with K-562 leukemia, 35.8%; in the experiment with MALME-3M melanoma, 22.9%; in the experiment on MDA-MB-231 breast, 72.2%; with RXF 393 renal it was 59.7%; in the experiment with SF-268 CNS, 88.5%. Further, the growth with SF-295 CNS is 78.1%; with SF-539 CNS it was 58%; with UACC-257 melanoma, 53.5%; in the experiment on M14 melanoma it was 63.5%; in the experiment with HCT-15 colon, 93.6%; in the experiment with HT29 colon, 56%. The growth with SNB-75 CNS was 35.8%; in the experiment on SNB-19 CNS, 62.7%; with U251 CNS, 65%; with PC-3 prostate, 61.9%; with SK-MEL-5 melanoma, 40.5%; with UACC-62 melanoma, 33.3%. Further, the growth is -93.2% (active) in the experiment on LOX IMVI melanoma and 48.3% in the experiment on SK-MEL-28 melanoma.
With `O=C(Nc1ccc(Cl)c(C(F)(F)F)c1)Nc1ccc2oc(=O)ccc2c1`, the growth in the experiment with DU-145 prostate was 40.5%; in the experiment with K-562 leukemia, 19.1%; with MALME-3M melanoma, 42.6%; with MDA-MB-231 breast it was 69.3%; with RXF 393 renal, 89.2%; in the experiment on SF-268 CNS, 65%. The growth was 5.31% (active) in the experiment with SF-295 CNS; 63.3% with SF-539 CNS; 64.4% in the experiment on UACC-257 melanoma; 49.6% with M14 melanoma; 16.6% with HCT-15 colon; 65.4% with HT29 colon. Also, the growth was 58.6% in the experiment on SNB-75 CNS; 28.5% in the experiment on SNB-19 CNS; 31.3% in the experiment with U251 CNS; 10.6% with PC-3 prostate; 41.4% with SK-MEL-5 melanoma; 27.9% in the experiment with UACC-62 melanoma. Further, the growth is 1.96% (active) in the experiment on LOX IMVI melanoma and 66.7% in the experiment on SK-MEL-28 melanoma.

Values taken from PubChem BioAssay (NCI).
